Source: PubChem BioAssay AID1645875 (National Center for Advancing Translational Sciences (NCATS), 2021)
Several values for one entry are separate records, joined by “and”; a condition that tells them apart may be missing. Identical values can stand only once. Inconclusive results are not listed. Activity calls are given as the source filed them. Calls come from the whole dose curve; as a rule, active = well fitted inhibition curve with a large enough effect; inconclusive = small, poorly fitted or top-dose-only effect; inactive = no such curve, though single readings can be large or run the other way.

target: N-terminal Xaa-Pro-Lys N-methyltransferase 1 (Homo sapiens) (UniProt Q9BV86); assay: Orthogonal qHTS for Inhibitors of N-terminal methyltransferase 1 (NTMT1): ThioGlo Assay; conditions: NTMT1 SAHH-coupled ThioGlo fluorescence, 30 min; series mostly up to 84.5 µM
From the text: Assay Submitter (PI): Rong Huang Ph.D. Purdue University, West Lafayette, IN 47907 The N-terminal methytransferase 1 is the first methyltransferase that methylates protein alpha-N-amines and plays an important role in regulating cell mitosis, chromatin interactions and DNA repair. It is observed to be over-expressed in various cancer patient tissues like malignant melanoma and colorectal cancer tissues. Knockdown of NTMT1 in cancer cells causes cell mitotic defects and enhances sensitivity to DNA damaging chemotherapeutics. […] These critical cellular processes in which NTMT1 is implicated, coupled with emerging links to cellular dysfunction, strengthen the inference that NTMT1 is a compelling novel anticancer target. Progress have been made in understanding the molecular properties of NTMT1 and the biological consequences of protein alpha-N-terminal methylation, but there are no specific small molecule probes available for NTMT1 to fully characterize its MTase activity. To address this unmet need, a panel of assay is created and established to enable quantitative high-throughput screening (qHTS) for novel, potent, and selective small molecule NTMT1 inhibitors. Two orthogonal qHTS that use different reagents (ThioGlo vs. MTaseGlo) are developed for primary robotic screening against the NCATS chemical library of more than 400,000 small molecules. Identified inhibitors are reacquired, validated, and further characterized. […] Early Translation Branch (ETB) National Center for Advancing Translational Sciences (NCATS) National Institute of Health (NIH)
Materials: NTMT1 enzyme, substrate SPKRIA, control peptide RCC1-6 is provided by the Huang laboratory. MTaseGlo Assay: PROTOCOL TABLE; SEQUENCE No. (e.g., 1, 2, 3, etc.); […] (e.g., Cells, Incubation, Reagent, etc.); VALUE; DESCRIPTION 1; Enzyme; 3 uL; Dispense enzyme mixture (final concentrations of 125 nM NTMT1) into Greiner 1536-well black / solid bottom assay plate (Greiner Bio One, Monroe, NC). 2; Compounds; 23 nL; Compounds (at various concentration) and 1uM final concentration of RCC1-6 (SPKRIA) control were transferred via a Kalypsys Pin Tool (Wako USA) equipped with a 1536-slotted pin array (Wako Automation, Richmond, VA). 3; Incubation; 1 min; Incubate at room temperature. 4; Substrate; 1 uL; Dispense 1 uL of substrate solution (100uM SAM, 10uM SAHH, 15uM ThioGlo3 final concentration) was added to the wells bringing the final assay volume to 4uL. The assay plate was covered with metal lids. 5; Detection; Fluorescence; Initial fluorescence readout (background signal) was detected using the ViewLux microplate imager with an excitation filter of 340 nm and 450 nm emission filter. 6; Incubation; 30 min; Assay plates were incubation at room temperature in the dark. 7; Detection; Fluorescence; Final fluorescence readout was detected using the ViewLux microplate imager with an excitation filter of 340 nm and 450 nm emission filter. The data was normalized to the background fluorescence.

Sequence of N-terminal Xaa-Pro-Lys N-methyltransferase 1 (Homo sapiens) (Q9BV86 whole entry, looked up): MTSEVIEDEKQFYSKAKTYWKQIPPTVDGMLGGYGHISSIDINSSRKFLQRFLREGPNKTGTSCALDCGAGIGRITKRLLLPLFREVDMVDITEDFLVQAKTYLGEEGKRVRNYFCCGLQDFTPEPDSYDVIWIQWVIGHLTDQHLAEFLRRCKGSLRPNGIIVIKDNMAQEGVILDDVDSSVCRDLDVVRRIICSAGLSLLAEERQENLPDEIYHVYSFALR

Structure (SMILES)	Potency
CN(C)CCCC1(c2ccc(F)cc2)OCc2cc(C#N)ccc21 (stereo not given)	inactive
CC/C(=C(\c1ccccc1)c1ccc(OCCN(C)C)cc1)c1ccccc1	inactive
Fc1cc(Nc2nc(-c3ccncc3)nc3ccccc23)ccc1N1CCNCC1	21.8 µM (active)
COc1cc2c(NC3CCN(C(C)C)CC3)nc(N3CCCN(CC4CCCCC4)CC3)nc2cc1OCCCN1CCCC1	12.3 µM (active)
COc1cc2c(NC3CCN(C4CCCCC4)CC3)nc(N3CCCN(C)CC3)nc2cc1OCCOCCN(C)C	43.5 µM (active)
CNC(=O)c1ccccc1Nc1cc(Nc2ccc(N3CCOCC3)cc2OC)ncc1C(F)(F)F	8.79 µM (active)
Cc1cc(C)c2c(N)c(C(=O)NCc3ccc(Cl)cc3)sc2n1	inactive
COc1ccc(-c2cc3c(C)nc(N)nc3n(C3CCC(OCCO)CC3)c2=O)cn1 (stereo not given)	13.9 µM (active)
COc1cc2c(NC3CCN(C)CC3)nc(N3CCCN(C)CC3)nc2cc1OCCCN1CCCCC1	43.5 µM (active)
COc1c(C(C)C)c(O)c(O)c2c1C(OC)[C@H]1OC(=O)[C@@]23CCCC(C)(C)[C@H]13 (stereo not given in full)	6.1 µM (active)
Nc1ccc(C(=O)Nc2cccc(-c3nc(N4CCOCC4)c4oc5ncccc5c4n3)c2)cn1	22.1 µM (active)
COc1c(C)c(C(=O)c2ccc(N)c(C(=O)O)c2)n2ccccc12	1.97 µM (active) and 1.75 µM (active)
CN=c1nc(-c2ccccc2)n(-c2ccccc2)s1	5.55 µM (active)
COc1cc2c(NC3CCN(CC4CCCCC4)CC3)nc(N3CCCCC3)nc2cc1OCCOCCN(C)C	12.3 µM (active)
C#Cc1cccc(Nc2ncnc3cc(OC)c(OCCCCCCC(=O)NO)cc23)c1	22.1 µM (active)
Cc1cc2c(C(C)C)c(O)c(O)c(C=O)c2c(O)c1-c1c(C)cc2c(C(C)C)c(O)c(O)c(C=O)c2c1O	38.8 µM (active)
C[C@]12C[C@H](O)[C@H]3[C@@H](CCC4=CC(=O)CC[C@@]43C)[C@@H]1CC[C@@H]2C(=O)CO	inactive
COc1ccc(C2=Nn3c(nnc3-c3ccccc3C)SC2)cc1OC	34.5 µM (active)
CC(C)c1cc(CNc2nc(Nc3cc(C4CC4)[nH]n3)cc(N3CCN(C)CC3)n2)on1	7.84 µM (active)
CC(C)c1cc2c(c(O)c1O)[C@@]13CCCC(C)(C)C1[C@@H](O)[C@@H]2OC3=O (stereo not given in full)	12.2 µM (active)

Structure (SMILES)	Potency
COc1cc2nc(N3CCN(C(=O)c4ccco4)C4CCCCC43)nc(N)c2cc1OC (stereo not given)	55.5 µM (active)
COc1ccc2nc(-c3cc(OC)c(OC)c(OC)c3)cc(C(=O)NCC(=O)Nc3ccc(C(C)=O)cc3)c2c1	31.2 µM (active)
Oc1cc2c(c(Cl)c1O)CCNCC2c1ccccc1 (stereo not given)	30.8 µM (active)
O=C(NCCN1CCCC1)c1cc(-c2ccc(CN3CCOCC3)cc2)nc2ccc(F)cc12	24.1 µM (active)
C[C@]12CC[C@@H]3c4ccc(O)c(O)c4CC[C@H]3[C@@H]1CCC2=O	17.5 µM (active)
COc1cc2c(NC3CCN(C(C)C)CC3)nc(N3CCCN(c4ccccc4)CC3)nc2cc1OCCCN1CCCC1	55.5 µM (active)
CCn1c(=O)c(-c2ccn[nH]2)cc2c(C)nc(N)nc21	49.4 µM (active)
COc1cc2c(NC3CCN(CC4CCCCC4)CC3)nc(N3CCCN(C)CC3)nc2cc1OCCCN1CCCCC1	43.5 µM (active)
Fc1ccccc1CNCc1ccc(-c2ccnc3[nH]ccc23)cc1	49.4 µM (active)
Cc1[nH]c(/C=C2\C(=O)Nc3cc(-c4ccccc4)ccc32)c(C)c1CCC(=O)O	9.87 µM (active)
Cc1ccnc(NC(=S)N2CCN(c3cc(C(F)(F)F)cc(C(F)(F)F)c3)CC2)c1	4.35 µM (active)
FC(F)(F)c1cccc(N2CCN(C(=S)Nc3ccccn3)CC2)c1	1.54 µM (active)
Nc1ncnc2c1nc(N)n2[C@@H]1O[C@H](CO)[C@@H](O)[C@H]1O	27.8 µM (active)
Cc1ccc(NC(=O)N2CCN(c3nc(N)nc4sc(-c5cccnc5)nc34)CC2)cc1	24.8 µM (active)
CC[C@@H](c1ccc(F)c(F)c1)n1c(C(=O)OC)c(-c2ccno2)[nH]c1=S	6.98 µM (active)
COc1ccnc(NC(=S)N2CCN(c3cccc(Cl)c3Cl)CC2)c1	3.88 µM (active)
Cc1cccc(C)c1OCC(N)C(C)C (stereo not given)	1.54 µM (active)
CCNC(=O)c1noc(-c2cc(C(C)C)c(O)cc2O)c1-c1ccc(CN2CCOCC2)cc1	inactive
NCC(O)C1CCCCCCC1 (stereo not given)	inactive
CN(C)c1ccc(Nc2nc(N)n(C(=O)c3c(F)cccc3F)n2)cc1	4.94 µM (active)
